Assay in all cases: NCI-60 one-dose screen, 48 h (100 = growth as untreated, 0 = no growth, -100 = all killed)
For one assay, the system named is NCI-H522 lung. The following applies: 10 µM unless noted.
The test system of another assay is A549/ATCC NSCLC. The following applies: 10 µM unless noted.
The next assay concerns COLO 205 colon. As to conditions: 10 µM.
The next assay has as its system SNB-75 CNS. The following applies: 10 µM unless noted.
In another assay the test system is PC-3 prostate. The following applies: 10 µM unless noted.
In the next assay the test system is SK-MEL-5 melanoma. As to conditions: 10 µM unless noted.
A further assay has as its system SK-MEL-28 melanoma. The following applies: 10 µM unless noted.
In the next assay the test system is EKVX NSCLC. The following applies: 10 µM unless noted.
Another assay relates to CAKI-1 renal. As to conditions: 10 µM unless noted.
For a further assay, the system named is RPMI-8226 leukemia. As to conditions: 10 µM unless noted.
For another assay, the system named is IGROV1 ovarian. As to conditions: 10 µM.
The test system of a further assay is OVCAR-3 ovarian. As to conditions: 10 µM unless noted.
The next assay has as its system HS 578T breast. As to conditions: 10 µM unless noted.
Another assay has as its system MCF7 breast. As to conditions: 10 µM unless noted.
The next assay relates to HT29 colon. As to conditions: 10 µM unless noted.
The next assay has as its system CCRF-CEM leukemia. The following applies: 10 µM unless noted.
A further assay concerns SR leukemia. As to conditions: 10 µM.
A further assay deals with OVCAR-5 ovarian. As to conditions: 10 µM unless noted.

About 83,000 compounds went through this panel and 20% of them were active in at least one assay; those are over-represented in the sample as a whole.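 Single-dose data. Exposure time 48 hours. Values below 10 considered active.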 A number with no mark means an inactive call. Calls of active or inactive are those of the source.

For `CC[C@@H](C)/C=C(C)/C=C/C(=O)c1c(O)c(-c2ccc(O)cc2)cn(O)c1=O`, the growth was 21.9% in the assay with NCI-H522 lung; 3.85% (active) in the assay with A549/ATCC NSCLC; 85.2% with COLO 205 colon; 2.38% (active) in the assay on SNB-75 CNS; 37.7% in the assay with PC-3 prostate; -75.6% (active) in the assay with SK-MEL-5 melanoma. Besides, the growth was 34.7% with SK-MEL-28 melanoma; -0.798% (active) in the assay on EKVX NSCLC; -54.9% (active) in the assay with CAKI-1 renal; 22.5% in the assay with RPMI-8226 leukemia; 5.54% (active) in the assay with IGROV1 ovarian; 25.7% in the assay with OVCAR-3 ovarian. Moreover, the growth in the assay on HS 578T breast is 48%; in the assay on MCF7 breast, 15.4%.
For the compound `S=P(N1CCCCCC1)(N1CC1)N1CC1`, the growth is 102% in the assay on NCI-H522 lung; 104% in the assay on A549/ATCC NSCLC; 93.9% with COLO 205 colon; 101% with HT29 colon; 98.7% in the assay on SNB-75 CNS; 93.7% with PC-3 prostate. The growth in the assay on SK-MEL-5 melanoma was 107%; with SK-MEL-28 melanoma it was 116%; in the assay with EKVX NSCLC, 119%; with CAKI-1 renal, 96.3%; with CCRF-CEM leukemia, 94.4%; with SR leukemia, 82.6%. Also, the growth in the assay with OVCAR-5 ovarian was 107%; with IGROV1 ovarian, 90.1%; with OVCAR-3 ovarian it was 112%; in the assay with HS 578T breast, 122%; in the assay on MCF7 breast, 94%.
In the case of `C1CNC2CCCC2C1` (configuration not stated), the growth is 91.7% with NCI-H522 lung; 110% in the assay on A549/ATCC NSCLC; 102% in the assay on COLO 205 colon; 102% in the assay with HT29 colon; 86.3% in the assay with SNB-75 CNS; 101% in the assay on PC-3 prostate. In addition, the growth was 96.7% in the assay with SK-MEL-5 melanoma; 103% in the assay on CAKI-1 renal; 106% in the assay with CCRF-CEM leukemia; 101% with RPMI-8226 leukemia; 103% with OVCAR-5 ovarian; 117% in the assay with IGROV1 ovarian. Further, the growth with OVCAR-3 ovarian is 107%; in the assay on HS 578T breast it was 111%; with MCF7 breast, 99.7%.
Turning to `C[CH2][Sn]([CH2]C)([CH2]C)[NH]S(=O)(=O)c1ccc(C)cc1`, the growth in the assay on NCI-H522 lung was 110%; with A549/ATCC NSCLC, 102%; in the assay with COLO 205 colon, 128%; in the assay with HT29 colon, 116%; in the assay with SNB-75 CNS, 94.6%; in the assay on PC-3 prostate it was 111%. For the same compound, the growth was 110% with SK-MEL-5 melanoma; 111% in the assay on SK-MEL-28 melanoma; 99% in the assay on EKVX NSCLC; 88.6% in the assay on CAKI-1 renal; 99.7% in the assay with SR leukemia; 115% in the assay on RPMI-8226 leukemia. Moreover, the growth with OVCAR-5 ovarian is 114%; in the assay with IGROV1 ovarian, 111%; with OVCAR-3 ovarian, 113%; in the assay on HS 578T breast, 89.4%; with MCF7 breast, 103%.
Take `CC(N)Cc1ccc(O)cc1` (configuration not stated): the growth is 105% in the assay with NCI-H522 lung; 103% with A549/ATCC NSCLC; 128% in the assay with COLO 205 colon; 98.4% in the assay with HT29 colon; 107% with SNB-75 CNS; 98.8% in the assay with PC-3 prostate. In addition, the growth with SK-MEL-5 melanoma is 103%; in the assay with SK-MEL-28 melanoma, 124%; in the assay with EKVX NSCLC it was 107%; in the assay with CAKI-1 renal, 103%; in the assay on CCRF-CEM leukemia, 93.9%; with SR leukemia, 55.4%. Also, the growth in the assay with OVCAR-5 ovarian is 104%; in the assay on IGROV1 ovarian, 111%; in the assay on OVCAR-3 ovarian, 108%; with MCF7 breast, 100%.
In the case of `O=C1NC(=S)NC(=O)C1=Cc1ccccc1`, the growth in the assay with NCI-H522 lung was 117%; in the assay on A549/ATCC NSCLC it was 101%; in the assay on COLO 205 colon, 103%; in the assay on SNB-75 CNS it was 85.7%; in the assay with PC-3 prostate it was 96.3%; in the assay with SK-MEL-5 melanoma, 98.7%. Further, the growth was 122% in the assay on SK-MEL-28 melanoma; 111% in the assay on EKVX NSCLC; 95% with CAKI-1 renal; 121% with SR leukemia; 100% with OVCAR-5 ovarian; 119% in the assay with IGROV1 ovarian. In addition, the growth was 121% in the assay on OVCAR-3 ovarian, 95.9% with HS 578T breast and 93.2% in the assay on MCF7 breast.
Take `O=[N+]([O-])c1ccccc1N1CCNCC1`: the growth in the assay with NCI-H522 lung was 88.6%; with A549/ATCC NSCLC, 95%; in the assay with COLO 205 colon it was 104%; with SNB-75 CNS, 92.5%; in the assay with PC-3 prostate, 103%; in the assay with SK-MEL-5 melanoma it was 102%. Further, the growth was 104% in the assay with SK-MEL-28 melanoma; 104% in the assay with EKVX NSCLC; 94.1% in the assay with CAKI-1 renal; 112% in the assay with CCRF-CEM leukemia; 88.5% in the assay with SR leukemia; 94% with OVCAR-5 ovarian. The growth with IGROV1 ovarian is 85%; with OVCAR-3 ovarian, 101%; in the assay on HS 578T breast it was 107%; in the assay with MCF7 breast, 105%.
Turning to `COc1cc(C2=NN(c3ccccc3)C(c3sc(N(CCCl)CCCl)nc3Cl)C2)cc(OC)c1OC` (configuration not stated), the growth in the assay with NCI-H522 lung is 69.1%; with A549/ATCC NSCLC it was 83%; in the assay with COLO 205 colon, 90.6%; in the assay on HT29 colon it was 84.5%; in the assay on SNB-75 CNS, 69.2%; in the assay on PC-3 prostate, 73.9%. The growth in the assay on SK-MEL-5 melanoma was 88.4%; in the assay with SK-MEL-28 melanoma it was 99.1%; with EKVX NSCLC, 78.9%; in the assay with CAKI-1 renal, 64%; with CCRF-CEM leukemia, 87.9%; with SR leukemia, 84.2%. For the same compound, the growth was 99.5% in the assay on OVCAR-5 ovarian, 98.7% with OVCAR-3 ovarian, 85.8% in the assay with HS 578T breast and 86.6% in the assay with MCF7 breast.
For the compound `CCC[CH2][Sn]([CH2]CCC)([CH2]CCC)[O]C(=O)CC`, the growth is -81.2% (active) in the assay on NCI-H522 lung; -78.8% (active) in the assay on A549/ATCC NSCLC; -86.7% (active) with COLO 205 colon; -81.2% (active) in the assay with HT29 colon; -99.6% (active) in the assay on SNB-75 CNS; -92.7% (active) with PC-3 prostate. Besides, the growth in the assay on SK-MEL-28 melanoma is -98.3% (active); in the assay on EKVX NSCLC, -43.9% (active); in the assay on SR leukemia, 7.87% (active); with RPMI-8226 leukemia, -31% (active); with OVCAR-5 ovarian, -91.2% (active); in the assay with IGROV1 ovarian it was -80.2% (active). Also, the growth in the assay with OVCAR-3 ovarian was -99.1% (active); in the assay with HS 578T breast it was -38.4% (active); in the assay with MCF7 breast, -82.1% (active).
Regarding `COc1ccc(/C=C\c2cc(OC)c(OC)c(OC)c2)cc1N/C=C\C(=O)c1c[nH]c2ccccc12`, the growth with NCI-H522 lung was -9.96% (active); in the assay on A549/ATCC NSCLC, 28.4%; in the assay on COLO 205 colon it was -65.6% (active); with HT29 colon, -3.93% (active); in the assay on SNB-75 CNS, 19.1%; in the assay with PC-3 prostate, 10.4%. The growth in the assay on SK-MEL-5 melanoma is -53.9% (active); in the assay with SK-MEL-28 melanoma, 33.8%; with CCRF-CEM leukemia, 5.7% (active); with SR leukemia, 2.48% (active); in the assay on RPMI-8226 leukemia, 19.5%; in the assay on OVCAR-5 ovarian, 18.8%. For the same compound, the growth in the assay on IGROV1 ovarian was 21.8%; in the assay on OVCAR-3 ovarian, -9.54% (active); in the assay on HS 578T breast it was 37.5%; in the assay with MCF7 breast, 14.7%.

The record behind these values is PubChem BioAssay (NCI).
